Measurements reported in the supplement of paper PMC4709259.
Structures can show the parent of a compound that is named as a salt. ± gives the standard deviation.

What was measured:
[1] = system: Jurkat; experiment: mean cell size (FSC-A) relative to DMSO control (fraction of control); higher = larger cells; conditions: 48 h
In short: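 Jurkat cells seeded at 600 cells/µl were incubated 1 h, then exposed for 48h to the Enzo Screen-Well FDA Approved Drug Library v2.0 at 25µM in 0.9% (v/v) final DMSO. Drugs that cut counts below 20% of controls were diluted 10-fold and retested, down to 25nM. Cell count and mean cell size (forward scatter area) were read on an Accuri C6 flow cytometer, relative to solvent-only controls. Plates held 6-12 controls; values are means of 3 biological replicates.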

[2] = system: Jurkat; experiment: cell count relative to DMSO control (fraction of control); higher = more cells (less growth inhibition); conditions: 48 h

Structure (SMILES)	mean cell size [1]	cell count [2]
COc1cc2nc(N3CCN(C(=O)c4ccco4)CC3)nc(N)c2cc1OC [Prazosin·HCl] (concentration: 2.5 µM)	1.03 ± 0.056	0.484 ± 0.18
Cc1ccc(-c2cc(C(F)(F)F)nn2-c2ccc(S(N)(=O)=O)cc2)cc1 [Celecoxib] (concentration: 25 µM)	0.966 ± 0.029	0.514 ± 0.11
CNCCCC12CCC(c3ccccc31)c1ccccc12 [Maprotiline·HCl] (concentration: 2.5 µM)	0.991 ± 0.018	0.788 ± 0.053
Cc1cccc(Nc2ccccc2C(=O)O)c1C [Mefenamic Acid] (concentration: 25 µM)	0.938 ± 0.025	0.655 ± 0.14
CCN[C@H]1C[C@H](C)S(=O)(=O)c2sc(S(N)(=O)=O)cc21 [Dorzolamide·HCl] (concentration: 25 µM)	0.965 ± 0.04	0.675 ± 0.14
CCCN(CCC)S(=O)(=O)c1ccc(C(=O)O)cc1 [Probenecid] (concentration: 25 µM)	0.993 ± 0.012	0.595 ± 0.13
N=C(N)NC(=O)c1nc(Cl)c(N)nc1N [Amiloride·HCl·2H2O] (concentration: 25 µM)	0.945 ± 0.055	0.504 ± 0.045
OC(CNCC(O)C1CCc2cc(F)ccc2O1)C1CCc2cc(F)ccc2O1 (centres undefined) [Nebivolol·HCl] (concentration: 25 µM)	1.15 ± 0.094	0.483 ± 0.11
Clc1ccc(COC(Cn2ccnc2)c2ccc(Cl)cc2Cl)cc1 (centres undefined) [Econazole Nitrate] (concentration: 25 µM)	0.959 ± 0.03	0.774 ± 0.096
COc1ccc(CC2c3cc(OC)c(OC)cc3CC[N+]2(C)CCC(=O)OCCCCCOC(=O)CC[N+]2(C)CCc3cc(OC)c(OC)cc3C2Cc2ccc(OC)c(OC)c2)cc1OC (centres undefined) [Atracurium Besylate] (concentration: 25 µM)	1.04 ± 0.008	0.264 ± 0.023
CC[C@@H]1/C=C(\C)C[C@H](C)C[C@H](OC)[C@H]2O[C@@](O)(C(=O)C(=O)N3CCCC[C@H]3C(=O)O[C@H](/C(C)=C/[C@@H]3CC[C@H](Cl)[C@H](OC)C3)[C@H](C)[C@@H](O)CC1=O)[C@H](C)C[C@@H]2OC [Pimecrolimus] (concentration: 25 µM)	0.822 ± 0.021	0.692 ± 0.099
Cc1c(O)cccc1C(=O)N[C@@H](CSc1ccccc1)[C@H](O)CN1C[C@H]2CCCC[C@H]2C[C@H]1C(=O)NC(C)(C)C [Nelfinavir Mesylate] (concentration: 2.5 µM)	1.03 ± 0.015	0.779 ± 0.084
O=C(O)COCCN1CCN([C@H](c2ccccc2)c2ccc(Cl)cc2)CC1 [Levocetirizine Dihydrochloride] (concentration: 25 µM)	0.961 ± 0.039	0.91 ± 0.068
Cc1onc(-c2c(Cl)cccc2Cl)c1C(=O)N[C@@H]1C(=O)N2[C@@H]1SC(C)(C)[C@@H]2C(=O)O [Dicloxacillin·Na Salt Monohydrate] (concentration: 25 µM)	0.939 ± 0.0097	1.07 ± 0.06
Cc1ccc(N(CC2=NCCN2)c2cccc(O)c2)cc1 [Phentolamine·HCl] (concentration: 25 µM)	1.09 ± 0.072	0.612 ± 0.16
CC(=O)OCC(=O)[C@@]1(O)CC[C@H]2[C@@H]3CCC4=CC(=O)CC[C@]4(C)[C@H]3[C@@H](O)C[C@@]21C [Hydrocortisone Acetate] (concentration: 25 µM)	0.959 ± 0.045	0.716 ± 0.12
Nc1nc2c(ncn2COC(CO)CO)c(=O)[nH]1 [Ganciclovir] (concentration: 25 µM)	1.022 ± 0.0079	0.51 ± 0.1
O=C(CCCCCCC(=O)Nc1ccccc1)NO [Vorinostat] (concentration: 250 nM)	0.947 ± 0.035	0.71 ± 0.048
C[C@@H](O)[C@H]1C(=O)N2C(C(=O)O)=C(S[C@@H]3CN[C@H](C(=O)N(C)C)C3)[C@H](C)[C@H]12 [Meropenem] (concentration: 25 µM)	0.944 ± 0.015	0.939 ± 0.078
Nc1nc(=O)[nH]cc1F [Flucytosine] (concentration: 25 µM)	0.997 ± 0.035	0.919 ± 0.025
Cc1ncc([N+](=O)[O-])n1CCO [Metronidazole] (concentration: 25 µM)	0.928 ± 0.012	0.75 ± 0.047
CC(=O)O[C@]1(C(C)=O)CC[C@H]2[C@@H]3C=C(C)C4=CC(=O)CC[C@]4(C)[C@H]3CC[C@@]21C [Megestrol Acetate] (concentration: 25 µM)	0.9825 ± 0.0053	0.704 ± 0.059
COc1ccccc1OCC(O)CN1CCN(CC(=O)Nc2c(C)cccc2C)CC1 (centres undefined) [Ranolazine·2HCl] (concentration: 25 µM)	0.987 ± 0.031	0.979 ± 0.084
N#Cc1ccc(C(c2ccc(C#N)cc2)n2cncn2)cc1 [Letrozole] (concentration: 25 µM)	1.01 ± 0.028	0.798 ± 0.019

Structure (SMILES)	mean cell size [1]	cell count [2]
N[C@@H](C(=O)N[C@@H]1C(=O)N2C(C(=O)O)=C(Cl)CS[C@H]12)c1ccccc1 [Cefaclor] (concentration: 25 µM)	0.916 ± 0.015	1.03 ± 0.097
C#C[C@]1(O)CC[C@H]2[C@@H]3CCC4=CC(=O)CC[C@@H]4[C@H]3CC[C@@]21C [Norethindrone] (concentration: 25 µM)	0.948 ± 0.024	0.901 ± 0.084
CC[C@H]1OC(=O)[C@H](C)C(=O)[C@H](C)[C@@H](O[C@@H]2O[C@H](C)C[C@H](N(C)C)[C@H]2O)[C@](C)(OC)C[C@@H](C)C(=O)[C@H](C)[C@H]2N(CCCCn3cnc(-c4cccnc4)c3)C(=O)O[C@]12C [Telithromycin] (concentration: 25 µM)	0.921 ± 0.049	0.949 ± 0.057
CC1(C)O[C@@H]2C[C@H]3[C@@H]4CCC5=CC(=O)CC[C@]5(C)[C@@]4(F)[C@@H](O)C[C@]3(C)[C@]2(C(=O)CCl)O1 [Halcinonide] (concentration: 25 µM)	0.914 ± 0.03	0.883 ± 0.12
CN(C)CCOC(c1ccc(Cl)cc1)c1ccccn1 (centres undefined) [Carbinoxamine Maleate] (concentration: 25 µM)	0.968 ± 0.054	0.735 ± 0.064
Nc1nc2[nH]cnc2c(=S)[nH]1 [Thioguanine (6-Thioguanine)] (concentration: 25 µM)	0.935 ± 0.045	1.09 ± 0.061
C[C@@](Cc1ccc(O)c(O)c1)(NN)C(=O)O [Carbidopa] (concentration: 25 µM)	0.939 ± 0.027	0.439 ± 0.09
CCN(CC)C(=O)/C(C#N)=C/c1cc(O)c(O)c([N+](=O)[O-])c1 [Entacapone] (concentration: 25 µM)	1.06 ± 0.055	0.519 ± 0.059
CO/N=C(\C(=O)N[C@@H]1C(=O)N2C(C(=O)OCOC(=O)C(C)(C)C)=C(/C=C\c3scnc3C)CS[C@H]12)c1csc(N)n1 [Cefditoren Pivoxil] (concentration: 25 µM)	0.9999 ± 0.0094	0.77 ± 0.14
CN1[C@@H]2CC[C@H]1C[C@@H](OC(c1ccccc1)c1ccccc1)C2 [Benztropine Mesylate] (concentration: 25 µM)	0.976 ± 0.054	0.666 ± 0.17
CN[C@@H]1[C@H](O[C@H]2[C@H](O[C@H]3[C@H](O)[C@@H](O)[C@H](N=C(N)N)[C@@H](O)[C@@H]3N=C(N)N)O[C@@H](C)[C@]2(O)C=O)O[C@@H](CO)[C@H](O)[C@H]1O [Streptomycin Sulfate] (concentration: 25 µM)	0.996 ± 0.028	0.791 ± 0.011
C[C@@H](O)[C@H]1C(=O)N2C(C(=O)O)=C(S[C@@H]3CN[C@H](CNS(N)(=O)=O)C3)[C@H](C)[C@H]12 [Doripenem] (concentration: 25 µM)	0.94 ± 0.011	0.963 ± 0.12
O=C(O)C[C@H](O)C[C@H](O)/C=C/c1c(C2CC2)nc2ccccc2c1-c1ccc(F)cc1 [Pitavastatin Calcium] (concentration: 25 µM)	0.9938 ± 0.0093	0.647 ± 0.065
CO[C@@]12[C@H](COC(N)=O)C3=C(C(=O)C(C)=C(N)C3=O)N1C[C@@H]1N[C@@H]12 [Mitomycin C] (concentration: 2.5 µM)	1.22 ± 0.059	0.257 ± 0.048
C[N+](C)(C)CC(=O)O [Betaine] (concentration: 25 µM)	0.945 ± 0.047	0.449 ± 0.066
C[C@]12C=CC(=O)C=C1CC[C@@H]1[C@@H]2C(=O)C[C@@]2(C)[C@H]1CC[C@]2(O)C(=O)CO [Prednisone] (concentration: 25 µM)	1 ± 0.042	0.689 ± 0.13
NNC(=O)c1ccncc1 [Isoniazid] (concentration: 25 µM)	0.969 ± 0.022	0.925 ± 0.019
CCCCCOc1ccc(-c2cc(-c3ccc(C(=O)N[C@H]4C[C@@H](O)[C@@H](O)NC(=O)[C@@H]5[C@@H](O)[C@@H](C)CN5C(=O)[C@H]([C@H](O)CC(N)=O)NC(=O)[C@H]([C@H](O)[C@@H](O)c5ccc(O)c(OS(=O)(=O)O)c5)NC(=O)[C@@H]5C[C@@H](O)CN5C(=O)[C@H]([C@@H](C)O)NC4=O)cc3)no2)cc1 [Micafungin] (concentration: 25 µM)	0.993 ± 0.031	0.52 ± 0.081
C[C@H](CCC(=O)O)[C@H]1CC[C@H]2[C@@H]3[C@H](O)C[C@@H]4C[C@H](O)CC[C@]4(C)[C@H]3CC[C@]12C [Chenodiol (Chenodeoxycholic Acid)] (concentration: 25 µM)	0.946 ± 0.037	0.838 ± 0.13
CCCC(CCC)C(=O)O [Valproic Acid] (concentration: 25 µM)	0.986 ± 0.028	0.728 ± 0.029
CSc1ccc2c(c1)N(CCC1CCCCN1C)c1ccccc1S2 (centres undefined) [Thioridazine·HCl] (concentration: 2.5 µM)	1.08 ± 0.014	0.646 ± 0.18
CC(C)Nc1cccnc1N1CCN(C(=O)c2cc3cc(NS(C)(=O)=O)ccc3[nH]2)CC1 [Delavirdine Mesylate] (concentration: 25 µM)	0.942 ± 0.036	0.887 ± 0.099
O=C1CCCC(=O)C1C(=O)c1ccc(C(F)(F)F)cc1[N+](=O)[O-] [Nitisinone] (concentration: 25 µM)	0.938 ± 0.017	0.936 ± 0.1
